{
  "source": "ChEMBL document CHEMBL2218924",
  "about": "“A broad activity screen in support of a chemogenomic map for kinase signalling research and drug discovery” (Biochem J, 2013)",
  "data": [
    {"biological_target": "Tyrosine-protein kinase Lck (Homo sapiens) (UniProt P06239)", "sequence (P06239 2-509 limits assumed)": "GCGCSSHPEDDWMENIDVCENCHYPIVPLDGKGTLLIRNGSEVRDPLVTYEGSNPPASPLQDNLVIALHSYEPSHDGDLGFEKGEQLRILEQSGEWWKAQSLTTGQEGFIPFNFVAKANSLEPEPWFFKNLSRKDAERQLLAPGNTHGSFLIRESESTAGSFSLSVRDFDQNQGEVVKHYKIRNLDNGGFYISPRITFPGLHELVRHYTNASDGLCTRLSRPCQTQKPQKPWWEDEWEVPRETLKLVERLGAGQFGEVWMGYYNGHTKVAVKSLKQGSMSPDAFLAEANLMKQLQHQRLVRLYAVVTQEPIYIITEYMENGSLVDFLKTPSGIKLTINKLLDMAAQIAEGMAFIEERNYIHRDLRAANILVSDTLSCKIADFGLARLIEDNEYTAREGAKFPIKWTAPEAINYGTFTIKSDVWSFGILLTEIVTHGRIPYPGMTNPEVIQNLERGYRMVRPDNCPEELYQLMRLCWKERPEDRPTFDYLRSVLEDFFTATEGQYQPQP", "settings": "at 1 µM", "units": {"residual activity": "%"}, "values": [
      {"smiles": "NC(=O)c1ccc2[nH]c(-c3ccc(Oc4ccc(Cl)cc4)cc3)nc2c1", "residual activity": 105},
      {"smiles": "Cc1nc(-c2ccccc2)c(-c2ccncc2)o1", "residual activity": 45},
      {"smiles": "CCOc1cc2ncnc(Nc3cccc(Br)c3)c2cc1OCC", "residual activity": 26},
      {"smiles": "CC(C)n1cnc2/c(=N/c3cccc(Cl)c3)nc(NCCO)[nH]c21", "residual activity": 86},
      {"smiles": "Nc1nc(Nc2ccc(S(N)(=O)=O)cc2)nn1C(=S)Nc1c(F)cccc1F", "residual activity": 8},
      {"smiles": "Cc1ccc(S(=O)(=O)/C=C/C#N)cc1", "residual activity": 87},
      {"smiles": "Ic1cccc(CSc2nnc(-c3ccncc3)o2)c1", "residual activity": 82},
      {"smiles": "O=C1NC(=O)c2c1c1c3ccccc3[nH]c1c1[nH]c3cc(Br)ccc3c21", "residual activity": 95},
      {"smiles": "O=C1NC(=O)/C(=C\\c2ccc3nccnc3c2)S1", "residual activity": 81},
      {"smiles": "CCN(CC)CCCCN1c2ccccc2Oc2ccc(Cl)cc21", "residual activity": 101},
      {"smiles": "COc1cccc(-c2cc(=O)c3ccccc3o2)c1N", "residual activity": 103},
      {"smiles": "O=C1c2ccccc2-[n+]2ccc3c([nH]c4ccccc43)c21", "residual activity": 81},
      {"smiles": "Oc1ccc(-c2nc(-c3ccc(F)cc3)c(-c3ccncc3)[nH]2)cc1", "residual activity": 80},
      {"smiles": "Cc1nc2cc3nc(-c4cccs4)cnc3cc2n1C", "residual activity": 89},
      {"smiles": "COc1ccc(C(=O)Nc2sc3c(c2C(N)=O)CCCC3)cc1OC", "residual activity": 88},
      {"smiles": "Cn1cc(/C=C2\\C(=O)Nc3ccc(S(N)(=O)=O)cc32)c2ccccc21", "residual activity": 30},
      {"smiles": "Nc1ccc2ncnc(NCCc3ccc(Oc4ccccc4)cc3)c2c1", "residual activity": 83},
      {"smiles": "CO[C@H]1C[C@@H]2CC[C@@H](C)[C@@](O)(O2)C(=O)C(=O)N2CCCC[C@H]2C(=O)O[C@H]([C@H](C)C[C@@H]2CC[C@@H](O)[C@H](OC)C2)CC(=O)[C@H](C)/C=C(\\C)[C@@H](O)[C@@H](OC)C(=O)[C@H](C)C[C@H](C)/C=C/C=C/C=C/1C", "residual activity": 102},
      {"smiles": "CCC(=O)Nc1ccc2ncnc(Nc3cccc(Br)c3)c2c1", "residual activity": 77},
      {"smiles": "O=C(Nc1cccc(Nc2cc(Nc3cccc(C(F)(F)F)c3)ncn2)c1)C1CC1", "residual activity": 85},
      {"smiles": "O=[N+]([O-])c1ccc(-c2nc(-c3ccc(F)cc3)c(-c3ccncc3)[nH]2)cc1", "residual activity": 92},
      {"smiles": "O=c1c2ccccc2[nH]c(=S)n1CCN1CCC(=C(c2ccc(F)cc2)c2ccc(F)cc2)CC1", "residual activity": 83},
      {"smiles": "COc1cc2ncnc(Nc3ccc(NC(=O)c4ccccc4)cc3)c2cc1OC", "residual activity": 30},
      {"smiles": "COc1ccc(OC)c2c(=S)c3ccccc3[nH]c12", "residual activity": 103},
      {"smiles": "O=C(O)c1ccc2c3c1cccc3c(=O)n1c3ccccc3nc21", "residual activity": 95},
      {"smiles": "Cn1cnc2cc3c(Nc4cccc(Br)c4)ncnc3cc21", "residual activity": 41},
      {"smiles": "COc1ccc(S(=O)(=O)N(CCO)c2ccccc2CN(C)C/C=C/c2ccc(Cl)cc2)cc1", "residual activity": 105},
      {"smiles": "CNc1cc2c(Nc3cccc(Br)c3)ncnc2cn1", "residual activity": 73},
      {"smiles": "COc1cc2ncnc(N3CCN(C(=O)Nc4ccc(Oc5ccccc5)cc4)CC3)c2cc1OC", "residual activity": 92},
      {"smiles": "O=C(Nc1cccc(Nc2nccc(Nc3cccc(C(F)(F)F)c3)n2)c1)C1CC1", "residual activity": 57},
      {"smiles": "c1ccc(-c2n[nH]cc2-c2ccnc3ccccc23)nc1", "residual activity": 91},
      {"smiles": "O=c1cc(-c2cccc3c2Sc2ccccc2S3)oc(N2CCOCC2)c1", "residual activity": 112},
      {"smiles": "O=Nc1c(-c2c(O)[nH]c3ccccc23)[nH]c2ccccc12", "residual activity": 22},
      {"smiles": "Nc1n[nH]c2nnc(-c3c(-c4ccccc4)nn4ccccc34)cc12", "residual activity": 94},
      {"smiles": "CC(=O)O/N=C1\\C(=C2\\C(=O)Nc3cc(Br)ccc32)Nc2ccccc21", "residual activity": 63}
    ]},
    {"biological_target": "Tyrosine-protein kinase Lck (Homo sapiens) (UniProt P06239)", "settings": "at 10 µM", "units": {"residual activity": "%"}, "values": [
      {"smiles": "NC(=O)c1ccc2[nH]c(-c3ccc(Oc4ccc(Cl)cc4)cc3)nc2c1", "residual activity": 102},
      {"smiles": "Cc1nc(-c2ccccc2)c(-c2ccncc2)o1", "residual activity": 42},
      {"smiles": "CCOc1cc2ncnc(Nc3cccc(Br)c3)c2cc1OCC", "residual activity": 8},
      {"smiles": "CC(C)n1cnc2/c(=N/c3cccc(Cl)c3)nc(NCCO)[nH]c21", "residual activity": 40},
      {"smiles": "Nc1nc(Nc2ccc(S(N)(=O)=O)cc2)nn1C(=S)Nc1c(F)cccc1F", "residual activity": 18},
      {"smiles": "Cc1ccc(S(=O)(=O)/C=C/C#N)cc1", "residual activity": 97},
      {"smiles": "Ic1cccc(CSc2nnc(-c3ccncc3)o2)c1", "residual activity": 87},
      {"smiles": "O=C1NC(=O)c2c1c1c3ccccc3[nH]c1c1[nH]c3cc(Br)ccc3c21", "residual activity": 95},
      {"smiles": "O=C1NC(=O)/C(=C\\c2ccc3nccnc3c2)S1", "residual activity": 61},
      {"smiles": "CCN(CC)CCCCN1c2ccccc2Oc2ccc(Cl)cc21", "residual activity": 64},
      {"smiles": "COc1cccc(-c2cc(=O)c3ccccc3o2)c1N", "residual activity": 93},
      {"smiles": "O=C1c2ccccc2-[n+]2ccc3c([nH]c4ccccc43)c21", "residual activity": 74},
      {"smiles": "Oc1ccc(-c2nc(-c3ccc(F)cc3)c(-c3ccncc3)[nH]2)cc1", "residual activity": 26},
      {"smiles": "Cc1nc2cc3nc(-c4cccs4)cnc3cc2n1C", "residual activity": 48},
      {"smiles": "COc1ccc(C(=O)Nc2sc3c(c2C(N)=O)CCCC3)cc1OC", "residual activity": 84},
      {"smiles": "Cn1cc(/C=C2\\C(=O)Nc3ccc(S(N)(=O)=O)cc32)c2ccccc21", "residual activity": 34},
      {"smiles": "Nc1ccc2ncnc(NCCc3ccc(Oc4ccccc4)cc3)c2c1", "residual activity": 20},
      {"smiles": "CO[C@H]1C[C@@H]2CC[C@@H](C)[C@@](O)(O2)C(=O)C(=O)N2CCCC[C@H]2C(=O)O[C@H]([C@H](C)C[C@@H]2CC[C@@H](O)[C@H](OC)C2)CC(=O)[C@H](C)/C=C(\\C)[C@@H](O)[C@@H](OC)C(=O)[C@H](C)C[C@H](C)/C=C/C=C/C=C/1C", "residual activity": 124},
      {"smiles": "CCC(=O)Nc1ccc2ncnc(Nc3cccc(Br)c3)c2c1", "residual activity": 75},
      {"smiles": "O=C(Nc1cccc(Nc2cc(Nc3cccc(C(F)(F)F)c3)ncn2)c1)C1CC1", "residual activity": 81},
      {"smiles": "O=[N+]([O-])c1ccc(-c2nc(-c3ccc(F)cc3)c(-c3ccncc3)[nH]2)cc1", "residual activity": 82},
      {"smiles": "O=c1c2ccccc2[nH]c(=S)n1CCN1CCC(=C(c2ccc(F)cc2)c2ccc(F)cc2)CC1", "residual activity": 65},
      {"smiles": "COc1cc2ncnc(Nc3ccc(NC(=O)c4ccccc4)cc3)c2cc1OC", "residual activity": 9},
      {"smiles": "COc1ccc(OC)c2c(=S)c3ccccc3[nH]c12", "residual activity": 92},
      {"smiles": "O=C(O)c1ccc2c3c1cccc3c(=O)n1c3ccccc3nc21", "residual activity": 79},
      {"smiles": "Cn1cnc2cc3c(Nc4cccc(Br)c4)ncnc3cc21", "residual activity": 34},
      {"smiles": "COc1ccc(S(=O)(=O)N(CCO)c2ccccc2CN(C)C/C=C/c2ccc(Cl)cc2)cc1", "residual activity": 43},
      {"smiles": "CNc1cc2c(Nc3cccc(Br)c3)ncnc2cn1", "residual activity": 79},
      {"smiles": "COc1cc2ncnc(N3CCN(C(=O)Nc4ccc(Oc5ccccc5)cc4)CC3)c2cc1OC", "residual activity": 68},
      {"smiles": "O=C(Nc1cccc(Nc2nccc(Nc3cccc(C(F)(F)F)c3)n2)c1)C1CC1", "residual activity": 42},
      {"smiles": "c1ccc(-c2n[nH]cc2-c2ccnc3ccccc23)nc1", "residual activity": 66},
      {"smiles": "O=c1cc(-c2cccc3c2Sc2ccccc2S3)oc(N2CCOCC2)c1", "residual activity": 102},
      {"smiles": "O=Nc1c(-c2c(O)[nH]c3ccccc23)[nH]c2ccccc12", "residual activity": 17},
      {"smiles": "Nc1n[nH]c2nnc(-c3c(-c4ccccc4)nn4ccccc34)cc12", "residual activity": 68},
      {"smiles": "CC(=O)O/N=C1\\C(=C2\\C(=O)Nc3cc(Br)ccc32)Nc2ccccc21", "residual activity": 26}
    ]}
  ]
}
